Experimental data from PubChem BioAssay (NCI).
The panel holds about 83,000 compounds, 20% with a hit somewhere; the sample as a whole holds those more often.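 Interpretation: 100, growth as untreated; towards 0, rising growth inhibition; 0, no net growth; 0 to -100, cell death. Compounds scoring below 10 were considered active.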 A number with no mark means an inactive call. Calls of active or inactive are those of the source.

What was measured:
Assay in all cases: NCI-60 one-dose screen, 48 h (100 = growth as untreated, 0 = no growth, -100 = all killed)
Conditions in all cases: 10 µM unless noted
RPMI-8226 leukemia = system: RPMI-8226 leukemia
OVCAR-8 ovarian = system: OVCAR-8 ovarian
OVCAR-5 ovarian = system: OVCAR-5 ovarian
OVCAR-4 ovarian = system: OVCAR-4 ovarian
SK-OV-3 ovarian = system: SK-OV-3 ovarian
IGROV1 ovarian = system: IGROV1 ovarian
OVCAR-3 ovarian = system: OVCAR-3 ovarian
HS 578T breast = system: HS 578T breast
NCI/ADR-RES ovarian = system: NCI/ADR-RES ovarian
BT-549 breast = system: BT-549 breast
MDA-MB-435 melanoma = system: MDA-MB-435 melanoma
SW-620 colon = system: SW-620 colon
MCF7 breast = system: MCF7 breast
HCT-116 colon = system: HCT-116 colon
HCC-2998 colon = system: HCC-2998 colon
KM12 colon = system: KM12 colon

Row | SMILES | growth (RPMI-8226 leukemia) | growth (OVCAR-8 ovarian) | growth (OVCAR-5 ovarian) | growth (OVCAR-4 ovarian) | growth (SK-OV-3 ovarian) | growth (IGROV1 ovarian) | growth (OVCAR-3 ovarian) | growth (HS 578T breast) | growth (NCI/ADR-RES ovarian) | growth (BT-549 breast) | growth (MDA-MB-435 melanoma) | growth (SW-620 colon) | growth (MCF7 breast) | growth (HCT-116 colon) | growth (HCC-2998 colon) | growth (KM12 colon)
1 | CNC(=O)c1c(NC(=O)c2ccc(C(C)(C)C)cc2)sc2c1CCC(=O)C2 | -20.6% (active) | 15.7% | 9.12% (active) | -66.4% (active) | 0.618% (active) | 4.71% (active) | -21.4% (active) | 24.2% | 8.75% (active) | 1.12% (active) | -9.83% (active) | -62.3% (active) | 8.99% (active) | 0.171% (active) | 23.3% | -7.97% (active)
2 | C[C@H]1[C@H](C)CC[C@]2(C(=O)N3CCN(C)CC3)CC[C@]3(C)C(=CC[C@@H]4[C@@]5(C)C/C(=C/c6cccnc6)C(=O)C(C)(C)[C@@H]5CC[C@]43C)[C@H]12 | -59.3% (active) | -76.2% (active) | -77.8% (active) | -24.9% (active) | -89.5% (active) | -69.2% (active) | -93.2% (active) | -30.7% (active) | -75.1% (active) | -81.2% (active) | -65.1% (active) | -49.9% (active) | -73.8% (active) | -88.2% (active) | -92.3% (active) | -89.3% (active)
3 | CC(C)(C)CC(C)(C)Nc1c(-c2ccc(-c3ccccc3)cc2)nc2cnccn12 | 68.7% | 70.2% | 88.1% | -26.5% (active) | 76.3% | 66% | 90.2% | 95.5% | 97.7% | 95% | 82.7% | 97.1% | 82.3% | 59.8% | 93.7% | –
4 | CC1(C)C(=O)/C(=C\c2cccnc2)C[C@]2(C)[C@H]3CC=C4[C@@H]5C[C@@](C)(C(=O)O)CC[C@]5(C)CC[C@@]4(C)[C@]3(C)CC[C@@H]12 | 71.5% | 89.7% | 107% | 90.6% | 94.9% | 103% | 98.3% | 99.2% | 102% | 96.6% | 103% | 107% | 87.7% | 91.9% | 108% | 99.2%
5 | C=C(C)[C@@H]1CC[C@]2(CN)CC[C@]3(C)[C@H](CC[C@@H]4[C@@]5(C)CCC(N)[C@@](C)(CO)[C@@H]5CC[C@]43C)[C@@H]12 (some centres not stated) | -51.8% (active) | -72.9% (active) | 48.5% | -4.67% (active) | -80.5% (active) | 67% | -75.9% (active) | -37.1% (active) | 76.2% | 80.4% | -86.7% (active) | -76.5% (active) | -72.2% (active) | -85.5% (active) | -53.6% (active) | -72.1% (active)
6 | c1ccc2c(c1)nc(-n1ccnc1)c1nc3ccccc3n12 | 77.9% | 30.4% | 82.4% | 68% | 21.5% | 52.5% | 78.1% | 70.3% | 49.2% | 45.5% | 76.1% | 65.7% | 62.5% | 52.5% | 76% | 64.9%
7 | C#CC[C@H](N)C(=O)O | 106% [20 µM] | 99.2% [20 µM] | 93.2% [20 µM] | 107% [20 µM] | 105% [20 µM] | 106% [20 µM] | 111% [20 µM] | 111% [20 µM] | 108% [20 µM] | 106% [20 µM] | 102% [20 µM] | 103% [20 µM] | 91.7% [20 µM] | 96.3% [20 µM] | 116% [20 µM] | 105% [20 µM]
8 | Nc1ccc(S(=O)(=O)Nc2ccsc2-c2nc(-c3ccccc3)no2)cc1 | 65.8% | 59.7% | 87.5% | 81.9% | 62.3% | 64.7% | 36.8% | 56.4% | 54.6% | 59% | 3.96% (active) | 29.8% | 55.9% | 38.4% | 79.4% | 33.6%
9 | COc1ccc(Nc2ncc(Br)c(NCCCNC(=O)C3CCC3)n2)cc1 | 40.1% | 28.6% | 31.1% | -0.243% (active) | 10.6% | 14.5% | 31.6% | -15.7% (active) | 47.4% | -33.9% (active) | 53.8% | 29.1% | 41.1% | 5.88% (active) | 42.4% | 15.2%
10 | Cc1cnc(Nc2ccc(OCCN3CCCC3)cc2)nc1NCc1ccco1 | 50.7% | 95.1% | 78.1% | 59.4% | 108% | 71% | 82.7% | 80.3% | 101% | 78.2% | 84.1% | 67.5% | 50.8% | 40.5% | 87% | 22.7%
11 | C=C1c2c(C)nn(-c3ccc(S(N)(=O)=O)cc3)c2N(C)C23CC1C1(C)c4c(C)nn(-c5ccc(S(N)(=O)=O)cc5)c4N(C)C(C)(CC12)C3 (configuration not stated) | -64% (active) | 40.1% | 64% | 39.3% | 57.6% | 49.1% | 41.6% | 54.3% | 79.2% | 49.6% | 32.9% | 39.2% | 15.9% | 14.4% | 47% | 33.1%
12 | CN1CCN(C(=O)[C@]23CCC(C)(C)C[C@@H]2C2=CC[C@@H]4[C@@]5(C)Cc6c([nH]c7ccccc67)C(C)(C)[C@@H]5CC[C@@]4(C)[C@]2(C)CC3)CC1 | 71.6% | 79.6% | 79.8% | 72% | 76.8% | 84.4% | 78.3% | 73.2% | 89.9% | 97% | 84.6% | 96.4% | 69.9% | 70.7% | 99.4% | 76.3%
13 | Cn1c(NCCc2ccc(O)c(O)c2)nc2c1c(=O)n(Cc1ccc(Cl)cc1)c(=O)n2C | 37.9% | 87.6% | 94.9% | 59.8% | 82.3% | 61.9% | 62.6% | 77% | 88.5% | 71.6% | 76.3% | 75.9% | 75.3% | 71.4% | 89.3% | 79.6%
14 | CCOc1cc(C2C(Cl)C(=O)N2n2cnnc2)ccc1O (configuration not stated) | 103% | 95.5% | 106% | 98.2% | 82.4% | 104% | 96.4% | 88.7% | 100% | 93% | 96.2% | 97.2% | 97.5% | 93.3% | 99.7% | 99.1%
15 | C[C@@H]1CC[C@@H]2[C@@H]1[C@H](OC(=O)c1ccc3ccccc3c1)[C@]1(C3CCCCC3)C[C@@H](OC(=O)CO)[C@@]2(C)O1 | 31.4% | 18.5% | 89.4% | 55.5% | 75.4% | 71.1% | 73.6% | -32.1% (active) | 14.6% | 0.366% (active) | 72.1% | 65.1% | 20.5% | 28.3% | 51.3% | 54.2%
16 | c1ccc2c(c1)ncn2-c1nc2ccccc2n2c1nc1ccccc12 | 81.7% | 80.5% | 81% | 67.9% | 69.2% | 51.4% | 89.6% | 83.8% | 87% | 91.6% | 102% | 78.4% | 7.93% (active) | 67.2% | 20.5% | 47.7%
17 | C=C1C(=O)O[C@H]2[C@H]1CC/C(COC(=O)NCc1ccc(Cn3c(=O)sn(CCCCl)c3=O)cc1)=C\CC[C@@]1(C)O[C@@H]21 | -30.1% (active) | 43.7% | 69.8% | 15.2% | 91.9% | -36.3% (active) | -87.9% (active) | 88.2% | 104% | 51.8% | 26.8% | -51.9% (active) | 5.59% (active) | -63.6% (active) | 91.4% | 77.7%
18 | COc1ccc(-n2ncn(CCCCCCn3cnn(-c4ccc(OC)cc4)c3=O)c2=O)cc1 | 78.3% | 95.2% | 101% | 84.5% | 99.5% | 90.6% | 98.4% | 93.9% | 89% | 101% | 102% | 95.2% | 92.7% | 94.5% | 110% | 97%
